High-throughput results as filed in PubChem BioAssay.
GPR151 ag: activators of human GPR151, primary screen, cell-based, PathHunter beta-arrestin, luminescence; AID 1508602, 2020; PathHunter beta-arrestin GPR151 cells; 650,000 tested, 1% active; activation, % at 11.2 µM; in the data active = activation above about 4.9%;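 also: 0% = median of compound wells and 100% = cells with positive control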
Target sequence (Q8TDV0 whole entry, looked up): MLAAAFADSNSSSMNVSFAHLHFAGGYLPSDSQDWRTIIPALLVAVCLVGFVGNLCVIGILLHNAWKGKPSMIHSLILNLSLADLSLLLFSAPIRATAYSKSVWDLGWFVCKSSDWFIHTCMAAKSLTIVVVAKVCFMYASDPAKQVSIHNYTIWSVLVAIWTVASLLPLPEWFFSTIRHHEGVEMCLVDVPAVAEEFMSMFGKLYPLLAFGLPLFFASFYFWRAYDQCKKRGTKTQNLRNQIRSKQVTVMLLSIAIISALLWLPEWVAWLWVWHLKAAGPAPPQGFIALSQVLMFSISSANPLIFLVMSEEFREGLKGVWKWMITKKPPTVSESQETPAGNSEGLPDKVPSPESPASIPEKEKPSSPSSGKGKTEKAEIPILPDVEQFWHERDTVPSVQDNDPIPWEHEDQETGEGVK
MITF inh: MITF inhibitors, primary screen, biochemical, AlphaScreen, human; AlphaScreen MITF homodimerization, bead proximity signal; inhibition, % at 2.6 µM; Microphthalmia-associated transcription factor (Homo sapiens), O75030; 650,000 tested, 0.91% active; in the data active = inhibition above about 50%;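 also: 0% = vehicle wells with protein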
TEAD-YAP block: TEAD-YAP interaction inhibition, primary screen, TEAD-YAP interaction inhibitor project, luminescence, HEK-TIYL cells; TEAD-Gal4/YAP UAS-luciferase luminescence; inhibition, % at 9.12 µM; 640,000 tested, 1.4% active; in the data active = inhibition above about 32%;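 also: 0% = median of test compound wells and 100% = reference inhibitor wells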
FBW7 act: FBW7 E3 ligase activators, primary screen, biochemical, AlphaScreen, human; AlphaScreen FBW7–phospho-cyclin E peptide binding, activator screen; normalized activity (activation), % at 26.1 µM; 650,000 tested, 0.13% active; AID 1259310, 2017; in the data active = normalized activity above about 1.9%;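 also: purified mutant Fbw7 with reduced substrate affinity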
Numbers without * were called inactive; ! = a repeat was not active. Most compounds without a hit are left out; they make up all but 3.4% or so of the library.

SMILES	GPR151 ag	MITF inh	TEAD-YAP block	FBW7 act
COc1ccc(S(=O)(=O)N(CC(=O)Nc2c(C)cccc2C)c2ccc(Cl)cc2)cc1	1	37	0	0
COc1ccc2c(c1)c1c3n2CCN(Cc2ccccc2)C3=[N+](C)CC1	3	1	42*	0
CNC(=O)COc1ccc(S(=O)(=O)N2CCCCC2)cc1	1	-8	-1	0
CCCc1cc(N2CCN(c3ccc(OC)cc3)CC2)n2cnnc2n1	0	-5	42*	0
COc1cc(-c2nc(-c3ccccc3Cl)no2)cc(OC)c1OC	-1	2	5	0
COc1ccc(C(=O)Nc2nc3c(s2)CCCC3)c(OC)c1OC	-2	8	62*	1
CC(C)n1cnc2c(NC3CCN(Cc4ccccc4)CC3)nc(-c3ccc(C(=O)N4CCN(C)CC4)cc3)nc21	2	-1	58*	0
O=C(NCCO)/C(=C\c1cccc([N+](=O)[O-])c1)NC(=O)c1ccc(Br)o1	0	-8	0	0
CN(C)c1ccc(/C=C2/SC(=Nc3ccccc3Cl)NC2=O)cc1	-1	6	45*	0
CN(C)c1ccc(/C=C/CN2CCC(C3(C)NC(=O)NC3=O)CC2)cc1 (stereo not given)	1	-4	-22	0
CCOc1ccc(N(CC)S(=O)(=O)c2ccc3c(c2)oc(=O)n3C)cc1	2	15	48*	0
Cc1ccccc1NS(=O)(=O)c1ccc(N2CCCC2=O)cc1	0	4	47*	0
Cc1ccccc1C(=O)NNC(=O)C(=O)NCc1ccccc1	0	-1	4	0
O=C(CC1C(=O)NCCN1CC1CCCCC1)NCCO (stereo not given)	-1	10	1	0
O=S(=O)(c1cc(F)ccc1F)N1CCN(c2ncnc3c2nnn3-c2ccccc2)CC1	-1	7	8	0
O=C1CSC(c2cccc(Oc3ccccc3)c2)N1c1ccc(Oc2ccc(Cl)cc2)cc1 (stereo not given)	0	9	5	0
CN(C)S(=O)(=O)c1ccc(S(=O)(=O)NCc2ccncc2)cc1	1	-12	43*	0
CC(=O)OCCOC(=O)CN1C(=O)c2ccccc2C1=O	-1	13	-6	0
CCN1CCN(c2ncnc3c2c(-c2ccccc2)cn3-c2ccc(C)c(Cl)c2)CC1	1	5	-3	0
Cc1cc(C(=O)NN)c2ccccc2n1	0	-2	44*	0
O=C(O)CC1(CC(=O)N2CCC3(CC2)NCCc2c3[nH]c3ccc(O)cc23)CCCC1	0	-17	6	0
CCOC(=O)c1cnc2c(C)cc(Cl)cc2c1NC(C)c1ccccc1 (stereo not given)	-1	10	7	0
CCOC(=O)C(C)Sc1nnc(NC(=O)CCCl)s1 (stereo not given)	1	21	0	3.4*
CCOC(=O)c1c(N2C(N)=C(C#N)C(c3ccccc3)C3=C2CC(C)(C)CC3=O)sc2c1CCCC2 (stereo not given)	-1	9	-10	0
CCOc1ccccc1CN1CCN(Cc2cc(F)cc(F)c2)CC1CCO (stereo not given)	0	6	-1	0
SMILES	GPR151 ag	MITF inh	TEAD-YAP block	FBW7 act
N#CC1=C(SCC(=O)Nc2nc3ccccc3s2)NC(=O)C(C#N)C12CCCCC2 (stereo not given)	1	7	-4	0
CN1CCN(c2ncn(-c3ccc(Nc4nccc(-c5cc(F)cc(N6CCOCC6)c5)n4)cc3)n2)CC1	-1	-16	56*	0
COc1cc(Nc2nccn3c(-c4cccc(N)c4)cnc23)cc(OC)c1OC	0	2	43*	-1
CNC(=O)c1ccccc1Nc1cc(Nc2ccc(C(=O)N3CC[C@H](O)C3)cc2OC)ncc1C(F)(F)F	1	15	33*	0
COc1cc(C2CC(c3c(O)ccc4ccccc34)=NN2)ccc1O (stereo not given)	-6	-1	61*	0
CC(C)(C)OC(=O)NC(CCNC=C1C(=O)OC(C)(C)OC1=O)C(=O)O (stereo not given)	-1	71*	9	0
Cn1c(-c2ccccc2)cnc1NC(=O)c1ccccc1	-1	4	57*	0
COc1ccc(C2N(c3ccc(Cl)cc3)C(=O)C(C)S2(=O)=O)cc1 (stereo not given)	0	1	-1	0
Fc1ccc(CCn2c(C3COc4ccccc4O3)nc3ncc(-c4ccncc4)cc32)cc1 (stereo not given)	2	2	51*	0
O=C(Nc1ccc(Oc2ccccc2)cc1)c1ccc(F)c(S(=O)(=O)N2CCC3(CC2)OCCO3)c1	-1	22	61*	0
O=[N+]([O-])c1ccc(N2CCCC2)cc1N1CCc2ccccc2C1	0	-12	73*	0
CC(C)c1nc2c(-c3cn[nH]c3)cccc2c(=O)[nH]1	-1	13	32*	0
O=C(O)c1ccc(NC(=O)c2ccc(Cl)cc2Cl)cc1	2	-19	45*	0
COc1ccc(Br)cc1/C=N\NC(=O)CNc1ccccc1C	0	-3	-1	0
O=C1CC(c2ccccc2)c2c(ccc3ccccc23)N1 (stereo not given)	1	13	9	0
CCOC(=O)N1CCN(Cc2ccc(OC)c(Br)c2)CC1	-1	2	-5	0
Cc1cccc(NC(=O)c2ccccc2NS(=O)(=O)c2ccc(F)cc2)n1	-1	-5	7	0
Cc1ccc(O)c(/C=N/NC(=O)c2ccccn2)c1	-4	57*	-13	-1
O=C(Nc1ccc(C23CC4CC(CC(C4)C2)C3)cc1)c1cnc2n(c1=O)CCS2	3	-3	4	0
NC(=O)/C(=C\c1ccc2c(c1)OCO2)NC(=O)c1ccc(Br)cc1	3	4	-2	0
c1cn2c(-c3ccoc3)cnc2c(Nc2ccc3[nH]ccc3c2)n1	-3	-3	81*	0
CC(C)n1cnc2c(Nc3ccc(N4CCOCC4)cc3)nc(Nc3ccccn3)nc21	1	-2	33*	0
CC1=CC2=NC(=O)/C(=C\c3cc(C)n(-c4cc(C)ccc4C)c3C)C(=N)N2O1	0	8	61*	1
O=C(N/N=C/c1cccc2cccnc12)c1ccc(Cl)cc1	-1	37	25	0
c1ccc2c(Nc3nccc(Nc4ccc(N5CCOCC5)cc4)n3)nccc2c1	4	15	62*	0
SMILES	GPR151 ag	MITF inh	TEAD-YAP block	FBW7 act
O=C1CCCN1CCCNc1nc(Nc2cnccn2)nc2c1ncn2C1CCCCC1	-2	6	35*	0
COc1ccc(CC2(CCC(=O)NC(C)c3nc4ccccc4[nH]3)CCC(=O)N2)c(F)c1 (stereo not given)	-1	21	4	1
COc1ccc(-c2nc(C(N)=O)c3[nH]c(=O)n(-c4cccc(C)c4)c3n2)cc1	0	15	58*	1
CC(=O)c1cccc(-c2nc(NCCCN3CCCC3=O)c3ncn(-c4ccccc4)c3n2)c1	-1	-7	58*	0
COc1ccc(S(=O)(=O)Nc2ccc3c(c2)CN(C(C)=O)CC3)cc1F	-1	-18	7	0
Cc1nc(C)n(-c2ccc(Nc3ncc4ccc(-c5cn[nH]c5)cc4n3)cc2)n1	-1	11	73*	0
O=C(Nc1ccc(I)cc1)Nc1ccc([N+](=O)[O-])cc1	1	19	3	0
